Rango release inh: inhibitors of RanGTP-induced Rango-importin beta complex dissociation; Biochemical FRET Rango-importin beta, RanGTP-induced dissociation; Potency, µM (highest dose often 46.1 µM), for inactives: at the top dose activity change, negative = inhibition; O95149+P62826; AID 540253; 340,000 tested, 0.071% active; calls by dose curve; note: potency is the fitted concentration of half-maximal effect; % of control where 0% means no effect; nearly all actives have a fitted effect of over 45% in size
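Rango (0.1 uM)–importin beta (0.25 uM) complex; RanGTP-RCC1 trigger; 45 min RT; CFP/YFP FRET read.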
KAT2A inh: GCN5L2 (KAT2A) acetyltransferase inhibition; GCN5L2 HAT assay, ThioGlo1 CoA-SH fluorescence; Potency, µM (highest dose often 58.9 µM), without a hit: top-dose activity change, negative = inhibition, actives largely listed as inhibitors; 390,000 tested, 0.21% active; note: potency is the fitted concentration of half-maximal effect; % is set by controls: 0 for no effect and ±100 for the full control effect
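qHTS, 1536-well. 20nM enzyme, pH 7.5 HEPES/EDTA/Tween-20 buffer; 15 min compound preinc., RT. Start: 75uM H3(1-25), 70uM AcCoA, 50uM ThioGlo1. Read Ex340/Em540 at t=0 (autofluorescence flag) and t=20 min.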
PLK1 PBD block: PLK1 (human) polo-box domain binding inhibition | Plk1 PBD binding of FITC phosphopeptide, fluorescence polarization | P53350 | 360,000 tested, 2.8% active | AID 720504 | Potency, µM, for the others: max response, negative = inhibition, most hits filed as inhibitors; note: potency is the fitted concentration of half-maximal effect; series mostly up to about 57 µM; % is set by controls: 0 for no effect and ±100 for the full control effect; nearly all actives have a fitted effect of over 65% in size
Target sequence (P53350 whole entry, looked up, the tested form may be a part): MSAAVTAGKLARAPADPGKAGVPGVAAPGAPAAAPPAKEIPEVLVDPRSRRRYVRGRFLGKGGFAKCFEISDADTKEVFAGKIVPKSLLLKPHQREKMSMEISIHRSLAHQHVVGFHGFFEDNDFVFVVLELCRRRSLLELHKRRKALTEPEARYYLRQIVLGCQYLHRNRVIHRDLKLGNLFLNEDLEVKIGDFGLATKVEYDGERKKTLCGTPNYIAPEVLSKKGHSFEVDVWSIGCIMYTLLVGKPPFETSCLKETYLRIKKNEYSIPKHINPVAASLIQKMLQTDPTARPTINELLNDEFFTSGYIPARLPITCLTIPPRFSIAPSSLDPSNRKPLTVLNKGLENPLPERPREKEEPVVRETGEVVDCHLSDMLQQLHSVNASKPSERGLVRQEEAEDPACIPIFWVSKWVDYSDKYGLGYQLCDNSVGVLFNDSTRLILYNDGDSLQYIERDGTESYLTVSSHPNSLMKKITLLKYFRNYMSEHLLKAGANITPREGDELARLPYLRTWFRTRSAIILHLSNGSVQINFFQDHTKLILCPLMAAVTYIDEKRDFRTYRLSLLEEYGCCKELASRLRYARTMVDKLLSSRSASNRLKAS
PI5P4K alpha inh: inhibitors of human PI5P4K alpha; PI5P4Kalpha enzyme, ADP-Glo luminescence, 60 min; active compounds read low; AID 652105; max response, %; P48426; 330,000 tested, 1.2% active; active = max response of -50% or lower; inconclusive = between -30% and -50%; inactive = -30% or higher; note: value at the top dose of about 77 µM; % is set by controls: 0 for no effect and ±100 for the full control effect
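qHTS, 1536-well: enzyme/substrate mix, compound by pin tool, 5 microM ATP final; RT 60 min; ADP-Glo reagents 1 (45 min) then 2 (30 min); luminescence.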
Rango complex inh: prevents formation of the Rango-importin beta complex; 340,000 tested, 0.031% active; Potency, µM (highest dose often 92.2 µM), inactives show at the top dose inhibition of complex formation; Rango CFP/YFP FRET sensor + importin beta, 45 min; Q14974; calls by dose curve;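 note: potency is the fitted concentration of half-maximal effect; 0% = DMSO wells and 100% = buffer wells lacking importin beta; nearly all actives have a fitted effect of over 15% in size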
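FRET biosensor (snurportin 1 IBB flanked by EYFP and cerulean), 50 nM, with compound 5 min, then 0.125 microM importin beta in PBS, 1 mM DTT, 0.02% Tween-20, 0.1% BSA. CFP/YFP ratio read after 45 min at room temperature; pre-read flags interference.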
VDR inh: vitamin D3 receptor (human) inhibition. VDR-SRC2-3 peptide fluorescence polarization, 2 h. 400,000 tested, 0.93% active. Potency, µM, for inactives: max response, negative = inhibition, hits mostly inhibitors. P11473; note: potency is the fitted concentration of half-maximal effect; % is set by controls: 0 for no effect and ±100 for the full control effect
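Signal is fluorescence polarization, reporting how far test compounds block the interaction of VDR with the SRC2-3 coregulator peptide after a 2 h room-temperature incubation.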
An asterisk follows results filed as active; ? = inconclusive; · = no result given; ! = not active in a repeat. Most compounds without a hit are left out; they make up all but 3.6% or so of the library. Unless noted, calls come from the whole dose curve; as a rule, active = well fitted curve in the direction sought with a large enough effect; inconclusive = small, poorly fitted or top-dose-only effect, or another doubt; inactive = no such curve, though single readings can be large; an effect the other way counts as inactive or inconclusive.

SMILES	Rango release inh	KAT2A inh	PLK1 PBD block	PI5P4K alpha inh	Rango complex inh	VDR inh
CC(C)[C@H](NC(=O)[C@@H]1CSSC[C@H](NC(=O)[C@H](CC(=O)O)NC(=O)[C@H](C)NC(=O)[C@@H](NC(=O)CNC(=O)[C@H](C)N)[C@@H](C)O)C(=O)N[C@@H](Cc2ccccc2)C(=O)N[C@@H](Cc2c[nH]c3ccccc23)C(=O)N[C@@H](CCCCN)C(=O)N[C@@H](Cc2ccc(O)cc2)C(=O)N1)C(=O)O	·	42%	·	·	·	-5%
CCOC(=O)C1=C(C)C(c2ccc(OC)cc2)NC(=S)N1 (stereo unspecified)	4%	4%	6µM*	-30	4%	28µM*
CN(C)c1ccc(CNC(=O)CN2C(=O)CCn3nc(-c4cn(C)c5ccccc45)cc32)cc1	·	-2%	·	·	·	13%
CC[C@H](C)[C@H](NC(=O)[C@H](C)NC(=O)CNC(=O)[C@H](CCCCN)NC(=O)[C@H](CC(N)=O)NC(=O)[C@H](CO)NC(=O)CN)C(=O)N[C@H](C(=O)NCC(=O)N[C@@H](CC(C)C)C(=O)N[C@@H](CCSC)C(=O)O)[C@@H](C)CC	·	8%	·	·	·	-1%
Cc1ccc(NC(=O)CCS(=O)(=O)c2ccc3c(c2)NC(=O)C(C)S3)cc1Cl (stereo unspecified)	22%	-4%	-5%	1	0%	-5%
CSc1nc(N(C)CCO)c2sc3nc(-c4ccco4)c4c(c3c2n1)CCC4	-13%	?	24µM*	·	?	?
Nc1ccccc1C#CC(=O)c1ccccc1	-23%	-1%	8.4µM*	4	1%	?
Brc1ccccc1C1=Nn2c(nnc2-c2ccco2)SC1	16%	-7%	-20%	-23	-1%	5%
CCCC(=O)N1c2nc(-c3ccco3)nn2C2(CCCCC2)[C@@H]2CCCC[C@@H]21	·	-8%	·	·	·	-4%
O=c1[nH]c(SCc2ccccc2)ncc1S(=O)(=O)c1ccccc1	·	·	·	·	·	9%
CCOC(=O)c1c(NC(=O)/C=C/c2ccc(C)o2)sc(C)c1C	?	-4%	27µM*	·	0%	-20%
CCN(CC)C(=O)Cn1c(=O)n(Cc2ccc(C(=O)NCCc3ccc(OC)c(OC)c3)cc2)c(=O)c2ccccc21	·	-4%	·	·	·	1%
O=C1c2cc(Cl)ccc2-c2c(O)cc(Cl)cc21	-4%	·	-4%	?	1%	-2%
O=C(CSc1nnc(-c2ccccc2)c(-c2ccccc2)n1)NCc1ccco1	10%	-3%	21µM*	-20	2%	-3%
O=C(O)CN1C(=O)/C(=C\c2ccccc2OCc2ccc(Cl)cc2Cl)SC1=S	-7%	18µM*	27µM*	-25	0%	?
COc1cc2c(cc1NC(=O)c1ccccc1-c1ccccc1C(=O)O)-c1ccccc1C2	·	·	42µM*	-1	·	·
CC(=O)c1cc(-c2ccc(F)cc2)n(CC(=O)NC2CCCCCC2)c1C	·	-4%	·	·	·	21%
Cc1nc(-c2ccccn2)nc(SCC(=O)N2CCOCC2)c1Cl	17%	-4%	24µM*	-1	1%	-8%
CC(C)CCNC(=O)c1cccc(S(=O)(=O)N2CCc3ccccc32)c1	8%	-1%	-2%	2	0%	13%
CN1C(=O)N(C)c2ccc(Br)c3cccc1c23	5%	-3%	30µM*	-3	0%	?
CCC(C)n1c(OC)nc2c1c(=O)n(C)c(=O)n2C (stereo unspecified)	2%	13%	2.7µM*	-29	-1%	?
COc1cccc(C2/C(=C(\O)c3ccc4c(c3)OCCO4)C(=O)C(=O)N2CCCn2ccnc2)c1 (stereo unspecified)	-25%	-5%	27µM*	-8	0%	?
CCCCCc1c(O)nc(SCC(=O)NCC2CCCO2)[nH]c1=O (stereo unspecified)	1%	0%	27µM*	-22	0%	-4%
Cc1ccc2c(c1)c(CC(NC(=O)c1ccccc1Oc1ccccc1)C(=O)O)cn2C(=O)OCc1ccccc1 (stereo unspecified)	·	10µM*	·	·	·	32µM*
CCOC(=O)c1c(C)oc2c1cc(NS(=O)(=O)c1ccc(C)cc1)c1ccccc12	·	-1%	·	·	·	-10%
SMILES	Rango release inh	KAT2A inh	PLK1 PBD block	PI5P4K alpha inh	Rango complex inh	VDR inh
CC(O)CNCc1ccc(Cl)cc1Cl (stereo unspecified)	17%	-8%	-7%	-1	0%	-16%
O=C(c1ccco1)N1CCN(Cc2nnnn2CC2CCCO2)CC1 (stereo unspecified)	-2%	6%	12µM*	-19	0%	?
CC(=O)Nc1ccc(C(=O)CCl)cc1	-3%	-13%	5.3µM*	2	0%	-27%
CCOc1cc(/C=C2\NC(=O)NC2=O)cc([N+](=O)[O-])c1O	-15%	-28%	-27%	-59*	1%	20%
COC(=O)c1ccc(-n2c(C)cc(C(=O)COC(=O)C3=COCCO3)c2C)cc1	2%	-4%	3%	-3	?	14%
COC(=O)c1ccc(C2C=C(c3ccc(Cl)cc3)Nc3nc4ccccc4n32)cc1 (stereo unspecified)	·	?	·	·	·	-2%
O=C1/C(=C/c2ccco2)SC(=S)N1c1cccnc1	-23%	28µM*	17µM*	-105*	-6%	-18%
Nc1ccc2nc3c(=O)n(CCc4ccccc4)c(=O)[nH]c3nc2c1	?	-25%	4.2µM*	-63*	?	-3%
COc1ccccc1Nc1nc(NCc2ccco2)c2ccccc2n1	-7%	-6%	8%	-6	-2%	-12%
C=CCN1C(=O)/C(=c2\sc3nc(=O)c(Cc4ccccc4)nn3c2=O)c2ccccc21	-11%	-9%	13µM*	?	-2%	?
CCOc1ccc(-c2cccc(NS(=O)(=O)c3c(C)cc(C)cc3C)c2)nn1	·	-4%	·	·	·	15%
N#C/C(=C\c1c(Oc2ccc(F)cc2)nc2ccccn2c1=O)c1nc2ccccc2s1	·	-3%	·	·	·	?
COCCNC(=S)NN(c1ccccc1)c1ccccc1	-10%	-3%	27µM*	-16	1%	-13%
S=c1[nH]nc(Cc2ccc(Br)cc2)n1/N=C/c1ccc(Cl)cc1	0%	-9%	3.4µM*	-5	-3%	79µM*
CCN(CC)C(=O)c1c(-c2ccccc2)c(-c2ccccc2)nn(C)c1=O	·	-4%	·	·	·	-14%
Cc1ccc(CNC(=O)CCc2c(C)nc3nc(C)nn3c2C)cc1	·	2%	·	·	·	0%
CCOC(=O)c1ccc(N2C(=O)CC(SCC(=O)Nc3ccc(S(N)(=O)=O)cc3)C2=O)cc1 (stereo unspecified)	-5%	2%	30µM*	-5	-4%	?
CCC(C(=O)Nc1nc(C)c(C)s1)c1ccccc1 (stereo unspecified)	-13%	?	0%	1	-1%	1%
O=C(NNc1cccc(Cl)n1)c1ccccc1CC[N+](=O)[O-]	15%	-7%	?	-78*	6%	?
CCCCCCCc1ccc(-c2ccc(O)cc2)nc1	0%	-20%	24µM*	5	1%	0%
COc1ccc(CCNC(=O)CNS(=O)(=O)c2ccc(N(C)C)c([N+](=O)[O-])c2)cc1OC	-8%	1%	-28%	7	0%	-20%
O=C(O)c1ccc(NC(=S)NC(=O)C(c2ccccc2)c2ccccc2)cc1	5%	1%	-20%	2	2%	-1%
CCOC(=O)C(=C1Nc2ccccc2N1)n1c(-c2cnccn2)nc2ccccc21	·	·	-9%	-7	·	·
Cc1cccc(N2CCn3c2nc2c3c(=O)n(C/C=C/c3ccccc3)c(=O)n2C)c1	·	-7%	·	·	·	9%

Screening data as filed in PubChem BioAssay.
